AmpC detergent: inhibitors of E. coli AmpC beta-lactamase with detergent | P00811 | AmpC hydrolysis of nitrocefin, absorbance 480 nm, 0.01% Triton | Potency, µM (top dose mostly 114 µM), usual class: inhibitors | hit rate 0.041% among 370,000 | AID 485294; note: nearly all actives have a fitted effect of over 25% in size
Target sequence (P00811 whole entry, looked up): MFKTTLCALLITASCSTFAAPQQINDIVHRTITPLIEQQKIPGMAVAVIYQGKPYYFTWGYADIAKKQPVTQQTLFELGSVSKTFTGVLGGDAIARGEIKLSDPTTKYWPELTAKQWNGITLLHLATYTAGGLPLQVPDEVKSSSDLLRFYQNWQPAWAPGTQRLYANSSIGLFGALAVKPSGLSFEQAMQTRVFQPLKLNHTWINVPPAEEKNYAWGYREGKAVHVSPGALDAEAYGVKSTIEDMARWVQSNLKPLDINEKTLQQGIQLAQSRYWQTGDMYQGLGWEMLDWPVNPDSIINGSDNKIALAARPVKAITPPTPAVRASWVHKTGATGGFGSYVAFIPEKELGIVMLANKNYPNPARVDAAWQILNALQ
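20 mM phosphate pH 7.0 + 0.01% (detergent screen) or 0.0001% Triton X-100; 5.3 nM AmpC reagent; cpd preinc 15 min RT; nitrocefin (800 uM stock) to start; A480 q20 s × 4 min; Activity was normalised to no-enzyme and no-compound control wells.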
AmpC inh no detg: blocks E. coli AmpC beta-lactamase in detergent-free assay; P00811; AmpC nitrocefin hydrolysis, absorbance 480 nm, 0.0001% Triton; Potency, µM (top dose mostly 57.1 µM), hits mostly inhibitors; hit rate 0.52% among 330,000; note: nearly all actives have a fitted effect of over 20% in size
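AmpC (5.3 nM in the dispensed reagent) in 20 mM phosphate pH 7.0 with 0.01% (detergent screen) or 0.0001% Triton X-100 was preincubated with compounds for 15 min at room temperature. Nitrocefin was then added from an 800 uM solution, and hydrolysis was followed at 480 nm.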
Pf growth 96h: P. falciparum growth inhibition at 96 hour, primary screen for plastid delayed-death inhibitors; P. falciparum luciferase reporter growth, 96 h; Potency, µM (series often up to 28.7 µM), most hits filed as inhibitors; hit rate 6.9% among 320,000; AID 504834
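Luminescence readout: decreased luciferase signal marks inhibited growth of reporter-expressing P. falciparum in infected red cells (2% hematocrit, 0.05% parasitemia final), exposed to compound two generations (96 h, 37 C, 5% CO2).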
HCV inhibitor: blocks hepatitis C virus; Potency, µM (doses to about 41.8 µM), hits mostly inhibitors; hit rate 3.4% among 340,000; AID 651820; Huh7.5.1 HCVcc-Cre infection, luciferase reporter, 44 h
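Antiviral activity was scored by luciferase reporter output from cells infected with HCVcc-Cre (~0.5 moi) in presence of compound, 44 h infection period, cells seeded 1,000/well 4 h prior.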
AMA1 RON2 block: disrupts binding of P. falciparum AMA1 to RON2 | hit rate 0.2% among 360,000 | AID 720542 | Potency, µM (doses to about 58.2 µM), actives largely listed as inhibitors | AlphaScreen AMA1-biotinylated RON2 peptide binding; note: nearly all actives have a fitted effect of over 45% in size
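AMA1 (3D7) with his tag at 25 nM final met compounds first, then biotinylated RON2 peptide at 25 nM; detection used donor plus acceptor beads, 10 µg/mL apiece, read by AlphaScreen after 30 min at room temperature.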
Pf growth 48h: inhibits P. falciparum growth in the first generation, 48 h | P. falciparum luciferase growth in erythrocytes, 48 h | Potency, µM (titrated, usually from 28.7 µM), most hits filed as inhibitors | hit rate 5.9% among 310,000 | AID 504832
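Compounds are pin-transferred into medium, infected erythrocytes (2% hematocrit, 0.1% parasitemia final) are added, and plates sit one parasite generation at 37 C in 5% CO2. Detection reagent is then added and luminescence measured.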
Numbers stand for hits; – = inactive; ? = inconclusive; · = not tested or not shown; [ ] = another dose, or the depositor's remark. In the library only some 11% were active in any assay of this set; here they are far more common. Calls come from the whole dose curve; as a rule, active = well fitted curve in the direction sought with a large enough effect; inconclusive = small, poorly fitted or top-dose-only effect, or another doubt; inactive = no such curve, though single readings can be large; an effect the other way counts as inactive or inconclusive.

SMILES | AmpC detergent | AmpC inh no detg | Pf growth 96h | HCV inhibitor | AMA1 RON2 block | Pf growth 48h
C#CCOCCOCCOCCNc1nc(N2CCN(C(=O)[C@H]([C@@H](C)O)n3cc(CCCCN)nn3)CC2)nc(N2CCN(C(=O)[C@H](CCCCN)n3cc(CCC(=O)O)nn3)CC2)n1 | ? | – | – | – | – | –
COc1ccc(N=C2SCC(c3ccccc3)=NN2C)cc1 | – | – | – | ? | – | 2.6µM
CCOc1ccc(NC(=O)C2CCN(c3nnc(-n4c(C)ccc4C)s3)CC2)cc1 | – | · | · | · | · | ·
Cc1ccc(-c2[nH]c3ccccc3c2SCCNC(=O)c2cc3ccccc3oc2=O)cc1 | – | – | 5.86µM | – | – | ?
COc1ccc2cc(Br)ccc2c1CC(=O)NC(C)C | – | – | – | – | – | –
Clc1ccc(CCNc2nc3cc(Cl)c(Cl)cc3n3cnnc23)cc1 | – | · | · | · | · | ·
COc1ccc(C(=O)Nc2ccccc2N2CCCCC2)cc1[N+](=O)[O-] | – | – | 12µM | ? | – | ?
CCOc1ccccc1N(CC)C(=O)Cn1ncc2c1-c1ccccc1OC2 | – | · | · | · | · | ·
CCNc1nc(NCC)nc(OCCOC(C)=O)n1 | – | – | 4.1µM | – | – | –
Cn1c(NC(=O)C[n+]2cc(-c3ccccc3)n3c2CCC3)cc(=O)n(C)c1=O | ? | – | 0.828µM | – | –[2.32 µM] | 2.62µM
CCN1CCN(C(=S)NC(CC(=O)c2ccccc2)c2ccccc2)CC1 (stereo not drawn) | – | – | ? | – | – | –
COc1ccccc1-c1oc2ccccc2c1C#CC1(N)CCCCC1 | – | – | 3.3µM | ? | – | 8.3µM
O=C(Nc1ccncc1)C1CC(=O)N(c2ccccc2)C1 (stereo not drawn) | · | · | · | – | – | ·
COc1ccccc1CNC(=O)CCC1N=C2c3ccccc3N=C(SCC(=O)NCCc3ccc(OC)c(OC)c3)N2C1=O (stereo not drawn) | – | · | · | · | · | ·
FC(F)(F)C1=CC(c2ccc(Br)cc2)=NCCN1 | – | – | 6.57µM | – | – | ?
CC(=O)N1CCc2c(sc3c2c(=O)n(CCc2ccccc2)c(=O)n3CC(=O)Nc2ccc(C)c(F)c2)C1 | – | · | · | · | · | ·
CCCOc1ccc(C(=O)C(CN2CCCC2)c2ccccc2)cc1 (stereo not drawn) | – | – | ? | ? | – | 10.4µM
N=C(N)c1ccc(N=Nc2c(O)ccc3c2[nH]c2ccccc23)cc1 | · | · | · | – | 25µM | ·
COc1cccc(/C=C/C(=O)NCc2ccc(S(N)(=O)=O)cc2)c1 | – | – | – | 10µM | – | –
O=C1Nc2ccccc2S/C1=C/c1cccs1 | – | – | – | 6.31µM | – | –
Oc1ccccc1CNCCCNCc1ccccc1O | ? | – | – | 2.82µM | – | 8.28µM
CCOC(=O)c1ccccc1NC(=O)CSc1nc(N)cc(N)n1 | – | – | 11.7µM | – | – | –
O=C(Nc1cccc(Cl)c1)OC1CN2CCC1CC2 (stereo not drawn) | – | – | 1.9µM | ? | – | 2.9µM
Cc1ccc2c(c1)[C@H]1[C@H](CO2)[C@H](c2ccccc2)[C@]2(C)C(=O)N(Cc3ccccc3)CC(=O)N12 | · | ? | · | ? | – | ·
O=C(NC(=S)Nc1cc(C(F)(F)F)ccc1N1CCOCC1)c1sc2ccccc2c1Cl | – | – | 3.3µM | – | – | 2.1µM
COc1ccc(OC)c2sc(N3CCc4ccccc4C3)nc12 | ? | – | – | ? | – | ?
O=C(CCCn1c(=O)c2cccn2c2ccc(F)cc21)NCc1ccc(Cl)cc1 | – | · | · | · | · | ·
Cc1ccc(N(CC(=O)Nc2cc(Cl)ccc2Oc2ccccc2)S(C)(=O)=O)c(C)c1 | – | – | 12µM | 11µM | – | ·
CN(C)N(C(=O)c1cc(-c2cccs2)nn1-c1ccccc1)C1CCS(=O)(=O)C1 (stereo not drawn) | ? | – | 5.2µM | – | – | ?
COc1ccc(C)cc1NC(=O)Cn1cc(S(=O)(=O)Cc2ccccc2Cl)c2ccccc21 | – | · | · | · | · | ·
